Only a selection was taken, and hits are over-represented in it overall.
FECH inh – blocks human mitochondrial ferrochelatase activity; purified FECH, Ni-mesoporphyrin absorbance 550 nm; P22830; actives 3.3% (n = 20,000); calls only at 10 µM (by protocol);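 active = enzyme reaction rate more than 3 SD below the solvent-only control wells on the same plate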;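 note: lower slope than DMSO wells means FECH inhibition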
Target sequence (P22830 whole entry, looked up): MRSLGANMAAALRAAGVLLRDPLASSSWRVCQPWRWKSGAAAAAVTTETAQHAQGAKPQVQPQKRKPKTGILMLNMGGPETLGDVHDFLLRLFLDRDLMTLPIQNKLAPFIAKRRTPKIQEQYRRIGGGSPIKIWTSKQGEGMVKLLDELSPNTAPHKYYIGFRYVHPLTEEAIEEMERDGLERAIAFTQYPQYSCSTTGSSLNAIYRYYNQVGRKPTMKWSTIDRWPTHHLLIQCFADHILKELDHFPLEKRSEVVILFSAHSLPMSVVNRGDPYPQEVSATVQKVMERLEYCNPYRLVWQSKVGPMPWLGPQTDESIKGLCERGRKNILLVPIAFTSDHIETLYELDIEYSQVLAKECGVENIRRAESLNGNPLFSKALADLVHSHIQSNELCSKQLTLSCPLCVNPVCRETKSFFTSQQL
Starred values were filed as active, the others as inactive; i = inactive; + = active, no number.

SMILES	FECH inh
Cc1ccc(S(=O)(=O)N(C)c2nc3nc(C)cc(C)n3n2)cc1	i
CCOc1ccc(Nc2nc(NCCc3ccccc3)nc3c2cnn3-c2ccccc2)cc1	i
Cc1ccccc1NCc1cc(=O)n2[nH]c(-c3ccc(C(C)(C)C)cc3)nc2n1	+
CCCc1c(C)nc2ncnn2c1Sc1ccc(NC(=O)Nc2ccc(Br)cc2)cc1	i
Cc1nc(C(C)C)cc(N(C)Cc2ncccc2C)n1	+
Cc1cccc(NS(=O)(=O)c2ccc(N)c(S(N)(=O)=O)c2)c1	i
Cc1cc(-n2cnnc2CCNc2ccccc2)n(C)n1	i
Cc1cccc(CN2CCCN(CC(=O)NC3CCCC3)S2(=O)=O)c1	i
COc1ccccc1Cn1c(CNS(=O)(=O)c2ccc(F)cc2)nc2cccnc21	i
CCc1c(C)nc2ncnn2c1Sc1ccc(NC(=O)c2ccccc2Cl)cc1	i
O=C(NCCN1CCc2ccccc21)c1onc2ccccc12	i
CCCNc1nc(-c2nnc(-c3ccc(C)cc3)o2)nc2ccccc12	i
CN(Cc1cccc(C(=O)Nc2nccs2)c1)Cc1cnccn1	+
CCc1cnc(C)nc1N[C@@H](C)c1cccc(OC)c1	i
CCCN(CCC)CCNC(=O)c1cccn1-c1nnc(N2CCCCC2)s1	i
CCS(=O)(=O)N1CCN(c2cc(-c3cccc(C)c3)ncn2)CC1	+
COc1ccc(NC(=O)CN2CCN(Cc3ccc(C)cc3)S2(=O)=O)cc1	i
CC(NC(=O)c1ccc(N)nc1)c1ccccc1Cl (centres undefined)	i
CC(C)CCNC(=O)CN1c2ccc(Br)cc2-c2ccccc2S1(=O)=O	+
Cn1nc(-c2ccccn2)c2c1NC(=O)CC2c1cccc2nsnc12 (centres undefined)	i
CCCc1cc(Sc2ccc(NC(=O)c3cccc(F)c3)cc2)n2ncnc2n1	+
CCOC(=O)c1ccc(NC(=O)Cn2c(C(=O)OCC)cc3ccsc32)cc1	i
Cc1ccc(NS(=O)(=O)c2ccc(N)c(S(N)(=O)=O)c2)cc1	+
Cc1ccc(CN2CCCN(CC(=O)NCc3ccc(Cl)cc3)S2(=O)=O)cc1	i
Cc1ccc(NC(=O)CN2CCN(Cc3ccc(Cl)cc3)S2(=O)=O)cc1C	i
SMILES	FECH inh
CCN1C(SCC(=O)Nc2cc(Cl)c(OC)cc2OC)=NS(=O)(=O)c2ccccc21	i
CCCc1ccc(S(=O)(=O)NCc2nc3cccnc3n2Cc2ccccc2)cc1	+
CCc1cc(Sc2ccccc2NC(=O)Cc2ccc(OC)cc2)n2nc(C)nc2n1	+
O=C(CSc1cc(N2CCCCC2)ncn1)NC1CCCC1	+
Cc1cc(N2CCCCCC2)n2nc(-c3cccnc3)nc2n1	i
O=C(NCc1ccccc1)c1nc[nH]c1C(=O)N1CCC(Cc2ccccc2)CC1	i
CCCC(=O)Nc1cc(C)nn1-c1ncnc2c1cnn2-c1cccc(Cl)c1	i
COc1ccc(NC(=O)CN2CCCN(Cc3ccc(Cl)cc3)S2(=O)=O)cc1Cl	+
COc1cccc(CN2CCN(C(=O)c3nn(C)c(=O)c4ccccc34)CC2)c1	i
CC(C)CCNC(=O)c1nc[nH]c1C(=O)NCCC(C)C	i
CCCNC(=O)c1[nH]cnc1C(=O)NC1CCCCC1	i
Cc1cc(N2CCCCC2)nc(N2CCN(S(=O)(=O)c3cc(C(C)C)ccc3C)CC2)n1	i
COCc1cc(CN(C)c2ncnc3[nH]ccc23)[nH]n1	i
COCCNS(=O)(=O)c1ccc2c(c1)CCN2C(=O)CCC(=O)N1CCOCC1	i
Cc1cc(C)cc(-n2c(CN3CCN(S(=O)(=O)c4ccc(F)cc4)CC3)nc3cccnc32)c1	i
O=C(NC1CCCCNC1=O)c1nc[nH]c1C(=O)NCc1ccccn1 (centres undefined)	i
CCc1ccc(-n2c(CN3CCN(S(=O)(=O)CC)CC3)nc3cccnc32)cc1	i
COc1ccc(NC(=O)CN2CCCN(Cc3ccccc3)S2(=O)=O)cc1Cl	i
Cc1ccccc1NS(=O)(=O)c1cc(N2C(=O)CCS2(=O)=O)ccc1C	+
O=C(Nc1cccc(Cl)c1)N1CCN(CCn2c(C(F)(F)F)nc3cccnc32)CC1	i
Cc1cccc(-c2cc(Nc3cccc(C(F)(F)F)c3)nc(C)n2)c1	i
Cc1cc(C)n(Cc2cc(C(=O)N3CCCC3CCc3ccccc3)n[nH]2)n1 (centres undefined)	i
CCc1noc(CN(CC)C(=O)C(c2cccc(C)c2)N(C)C)n1 (centres undefined)	i
CC(C)c1ccc(NC(=O)CN2C(=O)CN(C)C(=O)c3ccccc32)cc1	i
Cc1cccc(-n2c(CN3CCN(S(=O)(=O)c4c(C)cc(C)cc4C)CC3)nc3cccnc32)c1	i
SMILES	FECH inh
Cc1nc(C)n(CCNc2nccc(CCC(F)(F)F)n2)n1	i
O=c1cc(CN2CCCC2)nc2nc(NCc3ccc(Cl)cc3)[nH]n12	i
COc1ccc(-c2cc(N3CCN(C(=O)NCC(C)C)CC3)ncn2)cc1	i
CCOc1ccc(Nc2nc(N3CCCC3)nc3c2cnn3-c2ccccc2)cc1	i
Cc1ccccc1Nc1nc(N2CCN(C)CC2)nc2c1cnn2-c1ccccc1	i
CCn1c(=O)n(Cc2ccccc2Cl)c(=O)c2cnc(-c3ccc(OC)cc3)nc21	i
CCN(CC)C(=O)c1cn(C2CCN(C(=O)C(C)(C)c3ccccc3)CC2)nn1	i
CCCCOc1ccc(CNC(=O)c2ccc(CN3C(=O)CCn4nccc43)cc2)cc1	i
Nc1ccc(S(=O)(=O)N2CCOCC2)cc1S(N)(=O)=O	+
O=C(CSc1ccncc1)N1CCCC(c2ccccc2)C1 (centres undefined)	i
O=C(CN1CCN(Cc2ccccc2)S1(=O)=O)Nc1cccc(Cl)c1	i
O=c1cc(CNc2cccc(Cl)c2)nc2nc(NCc3ccc(F)cc3)[nH]n12	i
CNC(=O)c1ccc(Cn2c(=O)c3cc(OC)c(OC)cc3n(CC(=O)N3CCC(C)CC3)c2=O)cc1	+
CCc1cc(Sc2ccccc2NC(=O)c2ccccc2C)n2ncnc2n1	i
Cc1nc2nc(-c3ccccc3)nn2c(Sc2ccccc2NC(=O)c2c(F)cccc2F)c1C	i
Cc1cc(C)n2nc(CN(C(=O)c3cccc(Cl)c3)c3ccc(F)cc3)nc2n1	i
Cn1c(=O)n(Cc2cccnc2)c(=O)c2cnc(-c3cccs3)nc21	i
CCC(C(=O)N(Cc1nc2nc(C)c(Cl)c(C)n2n1)c1ccccc1)c1ccccc1 (centres undefined)	i
COc1ccc(Br)cc1CNC(=O)COc1nc(C)nc2oc(C)c(C)c12	i
Cc1cc(C)n2nc(CN(C(=O)c3ccccc3C)c3cccc(Cl)c3)nc2n1	i
Cc1cnc(C)c(N2CCC(Cc3ccccc3Cl)(C(=O)O)CC2)n1	i
CCOc1ccccc1-c1ncnc2scc(C)c12	i
CCC(CO)Nc1nc(SC)nc(-c2ccccc2)c1C#N (centres undefined)	i
Cc1c(Cl)cccc1NC(=O)CN1CCN(Cc2ccc(F)cc2Cl)S1(=O)=O	+
C/C(=C\c1ccco1)CN1CCC(NS(C)(=O)=O)CC1	i

Bioassay records from PubChem BioAssay.
